Measurements reported in the supplement of paper PMC6763611.

Test system: Plasmodium falciparum NF54
Assay: growth inhibition relative to untreated control; higher = more inhibition
Conditions: 72 h
Outline: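 Growth inhibition was measured by SYBR Green fluorescence, normalised to untreated wells and corrected for background from uninfected erythrocytes. The parasites were P. falciparum NF54 ring stages (1% hematocrit, 1% parasitemia) exposed to single 5 μM or 1 μM doses of test compounds for 72 h at 37 °C, in either minimal RPMI or minimal RPMI containing 2.2 μM folate, 7.3 μM pABA, 7.3 μM pHBA, 111 μM tyrosine, 90 μM phenylalanine and tryptophan.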

[1] = 1 µM, MM + chorismate end-products (CM screening medium)
[2] = 5 µM, MM + chorismate end-products (CM screening medium)

| Compound | growth inhibition [1] | growth inhibition (1 µM, minimal medium (MM)) | growth inhibition [2] | growth inhibition (5 µM, minimal medium (MM)) |
| --- | --- | --- | --- | --- |
| CCCCS(=O)(=O)Nc1ccc2cnn(C)c2c1 | 3.73% | < 0% | 13.4% | 1.13% |
| c1ccc(-c2[nH]c3ccccc3c2C(c2ccccn2)N2CCCC2)cc1 (centres undefined) | 3.66% | 5.9% | 43.6% | < 0% |
| Cc1cc(Nc2ccc(C(F)(F)F)cc2)n2ccnc2n1 | 97.2% | 94.6% | 97.3% | 94.4% |
| CC1=Nc2ccc(Cl)cc2C(O)(c2ccc(C)cc2)N1CCN1CCCCC1 (centres undefined) | 99.9% | > 100% | > 100% | 86.9% |
| Cc1cccc(-c2nc(Nc3ccncn3)c3sccc3n2)n1 | 81.1% | 89.4% | > 100% | 98.7% |
| O=C1COCc2ccc(Br)cc2N1Cc1ccc(C(F)(F)F)cc1 | 56% | 96.7% | > 100% | 85.1% |
| C[C@H](c1ccc2c(c1)CCCC2)N(C)c1ncc2c(N)nc(N)nc2n1 | 8.99% | 2.84% | 36% | 15.3% |
| Cc1cc(Nc2ccncc2)n2nc(C)c(-c3ccccc3Cl)c2n1 | 95.7% | 94.2% | 94% | 92.2% |
| C[C@H]1c2cccc(O)c2C(=O)C2=C(O)[C@]3(O)C(=O)C(C(N)=O)=C(O)[C@@H](N(C)C)[C@@H]3[C@@H](O)[C@@H]21 | 50.6% | 50.7% | 41% | < 0% |
| COc1ccc(OC(C)C(=O)Nc2ccc(Cl)cc2C)cc1 (centres undefined) | 30% | 15.2% | < 0% | < 0% |
| O=C(NCc1ccco1)N1CCN(Cc2ccc(Cl)s2)CC1 | 12.8% | 2.55% | 21% | 5.16% |
| COc1ccc(N(CCc2cccc(C)n2)C(=O)C2CCCCC2)cc1 | 4.48% | 36.2% | 4.56% | 9.01% |
| CC(C)c1ncc(-c2ccncc2)c([C@H]2CC[C@H](CNC(=O)c3cccnc3)CC2)n1 | 77.1% | 76% | 92.5% | 92% |
| NCC(=O)N1CCn2c(nc(-c3ccccc3)c2Nc2ccc3c(c2)OCO3)C1 | 99.3% | > 100% | > 100% | 93.2% |
| Cc1nc(-c2ccccn2)nc(NCCc2ccc(S(C)(=O)=O)cc2)c1Cl | 32.5% | < 0% | 8.44% | < 0% |
| CCCNC(=O)N1CCC2(CC1)CC(=O)c1cc(C)ccc1O2 | 72.5% | 76.5% | 86.4% | 84.9% |
